SMILES strings stand for the structures. Out of some 360,000 compounds screened, about 4,200 (1.2%) were called active. The full list was thinned out, with actives kept by preference. Values without a mark were called inactive.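 How the source made its calls: active means mean replicate inhibition at least 60% with every replicate also reaching 60%; inconclusive means only one of the two criteria is met; inactive means mean below 60% and not all replicates reaching 60%.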

The assay is described as follows: PAX8 transcriptional activity inhibition in RMG-I – RMG-I cells, luciferase, single concentration, primary screen (AID 652154).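 Further: luciferase light reporting Pax8 driven TPO promoter activity; plate controls were median of neutral control wells for no effect and mitoxantrone controls for full effect.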 As to conditions: RMG-I TPO-luciferase reporter, SteadyGlo, 24 h; at 12.6 µM; active compounds read high. On the technique in general: In a reporter assay the amount or activity of a reporter protein is the signal.
Consider `Cc1noc(C)c1NC(=O)N(C)C[C@H]1OCCCC[C@H](C)Oc2ccc(NC(=O)Nc3ccccc3)cc2C(=O)N([C@H](C)CO)C[C@@H]1C`, for which the inhibition (as a rule, the change of the read-out against control, counted positive when it falls) is 8.48%. In the case of `C[C@@H]1CCCCO[C@H](CN(C)C(=O)c2ccccc2)[C@H](C)CN([C@H](C)CO)C(=O)c2cc(N(C)C)ccc2O1` it was 12.7%; in that of `COc1cccc(-c2ccc3n(c2=O)C[C@H]2[C@H](CO)[C@@H](C(=O)N4CCCCC4)N(C)[C@@H]32)c1`, 10.3%. Next, `CN(C)CCNC(=O)c1cccc(-c2cnc3c(NC=O)cc(-c4cccc(C(F)(F)F)c4)cn23)c1`: 109% (active); `CC(=O)N1[C@H](CO)[C@H](c2ccc(-c3ccccc3)cc2)[C@H]1CNC(=O)C1CC1`: -4.5%. In the case of `O=C(CCl)Nc1cccc(CP(=O)(c2ccccc2)c2ccccc2)c1` it was 18.2%; in that of `Cc1ccc(-c2csc(NC3OC(=O)c4ccccc43)n2)cc1` (stereo not drawn), 92.3% (active); in that of `C[C@@H]1CN([C@@H](C)CO)S(=O)(=O)c2ccc(C3=CCCCC3)cc2O[C@@H]1CN(C)Cc1cccc(C(=O)O)c1`, -22.5%.

In the case of `Oc1ccc2ccccc2c1N=Nc1nccs1`, the inhibition was 90.5% (active).

In the case of `CCCC#Cc1ccc2c(c1)O[C@H](CN(C)C(=O)CC)[C@@H](C)CN([C@H](C)CO)S2(=O)=O`, the inhibition is -14.1%. In the case of `Cn1c(=O)n(C)c2cc(C(=O)Nc3ccc(Br)cc3)ccc21`, the inhibition is -6.12%. In the case of `Cc1ccc(/C=N/NC(=O)COc2ccccc2-c2ccccc2)cc1` it was 87.7% (active); in that of `Cc1ccc(C)c(OCC(=O)N2CCN(C(=O)c3ccco3)CC2)c1`, 64.3% (active); in that of `COc1ccc(S(=O)(=O)N2CCCCN3[C@@H](CO)[C@@H](c4ccc(C#CCC(C)C)cc4)[C@@H]3C2)cc1`, 46.7%. For `CCOc1cc(/C=N/NC(=O)CN2CCCCC2)ccc1O`, the inhibition is 3.31%.

`C[C@H](CO)N1C[C@H](C)[C@@H](CN(C)S(=O)(=O)c2ccc(F)cc2)Oc2ccc(NC(=O)CCCCCC(=O)Nc3ccccc3N)cc2CC1=O`: the inhibition is 26.9%.

For `COc1ccc(CN(C)C[C@@H]2OCCCC[C@@H](C)Oc3ccc(NC(=O)Nc4ccc(OC)cc4)cc3C(=O)N([C@@H](C)CO)C[C@@H]2C)cc1`, the inhibition is -12.3%. For the molecule `COC(=O)C(CC#Cc1ccc2c(c1)[C@]1(C(=O)N2)[C@H](c2ccc(O)cc2)N2[C@H](c3ccccc3)[C@H](c3ccccc3)OC(=O)[C@H]2[C@@H]1C(=O)NC[C@H](O)c1ccccc1)C(=O)OC`, the inhibition is -24.8%. Next, `CN1c2ccc(Br)cc2[C@H]2[C@H](CCN2S(=O)(=O)c2ccccc2)[C@@H]1CO`: 0.611%. `C[C@@H]1CCCCO[C@H](CN(C)Cc2ccccc2)[C@H](C)CN([C@@H](C)CO)C(=O)c2cc(NC(=O)Nc3cccc4ccccc34)ccc2O1`: the inhibition is 21%. As to `C[C@@H]1CN([C@H](C)CO)S(=O)(=O)c2ccc(C#Cc3ccccc3F)cc2O[C@@H]1CN(C)C(=O)c1ccc2c(c1)OCO2`, the inhibition is 73.7% (active). Next, `O=C(COC(=O)/C=C/c1cccc(Cl)c1)NCc1cccs1`: 6.69%.

As for `COCC(=O)Nc1ccc2c(c1)C(=O)N(C)C[C@@H](OC)[C@H](C)CN(C(=O)c1ccccn1)[C@@H](C)CO2`, the inhibition was 2.92%. In the case of `O=C(C[C@@H]1CC[C@H]2[C@@H](COC[C@@H](O)CN2C(=O)c2ccc3c(c2)OCO3)O1)NC1CCCC1` it was -8.12%; in that of `Cc1noc(C)c1S(=O)(=O)N(C)C[C@@H]1OCCCC[C@@H](C)Oc2ccc(NC(=O)Nc3ccccc3)cc2C(=O)N([C@H](C)CO)C[C@@H]1C`, 4.8%; in that of `COc1ccccc1NC(=O)N1[C@@H]2CNC[C@H]1C2c1ccc(-c2ccccc2C)cc1` (stereo partly drawn), -13.6%. In the case of `C[C@@H]1CCCCO[C@@H](CN(C)C(=O)Nc2cccc3ccccc23)[C@H](C)CN([C@H](C)CO)C(=O)c2cc(NC(=O)NC3CCCCC3)ccc2O1` it was 34.7%. Next, `COc1ccc(S(=O)(=O)N2CCCCN3[C@H](CO)[C@H](c4ccc(C5=CCCCC5)cc4)[C@@H]3C2)cc1`: 69.6% (active); `C/C=C/c1cnc2c(c1)C(=O)N([C@@H](C)CO)C[C@@H](C)[C@@H](CN(C)C(=O)C1CCOCC1)O2`: -0.814%; `O=C(c1cccnc1)N1CC2(C1)[C@@H](c1ccccc1)[C@H](CO)N2C(=O)C1CCC1`: -5.13%.

`COc1ccccc1-n1c(SCC(=O)Nc2cccc(C(=O)O)c2)nnc1-c1ccccc1O`: the inhibition was 19%. Regarding `C[C@H]1CCCCO[C@@H](CN(C)Cc2ccc3c(c2)OCO3)[C@@H](C)CN([C@@H](C)CO)C(=O)c2cc(NC(=O)Nc3ccc(F)cc3)ccc2O1`, the inhibition is 87.4% (active). Next, `C[C@@H]1CCCCO[C@@H](CN(C)S(=O)(=O)c2cccs2)[C@@H](C)CN([C@@H](C)CO)C(=O)c2cc(NS(=O)(=O)c3ccc(F)cc3)ccc2O1`: 32%; `CO[C@H]1CN(C)C(=O)c2ccc(NC(=O)C3CCC3)cc2OC[C@@H](C)NC[C@H]1C`: 9.77%. For `C[C@H]1CCCCO[C@H](CN(C)Cc2ccccc2)[C@@H](C)CN([C@@H](C)CO)C(=O)c2cc(NC(=O)NC3CCCCC3)ccc2O1`, the inhibition is 5.95%. In the case of `Cc1ccc(S(=O)(=O)Nc2ccc3c(c2)C(=O)N([C@@H](C)CO)C[C@@H](C)[C@H](CN(C)Cc2ccc(Cl)c(Cl)c2)OCCCC[C@@H](C)O3)cc1` it was 75.8% (active); in that of `O=C(CC(=O)N/N=C\c1ccc(F)cc1)NCCc1ccccc1`, 16.1%.

As to `Cn1c(=O)[nH]c(=O)c2c1nc(N1CCN(C(c3ccccc3)c3ccccc3)CC1)n2CCO`, the inhibition was 84.2% (active).

For the molecule `CN(C[C@@H]1[C@H](c2ccccc2)[C@@H](CO)N1Cc1ccccn1)S(C)(=O)=O`, the inhibition is -9.74%.

Take `O=C(NS(=O)(=O)c1cccs1)[C@H]1O[C@@H](n2ccc(=O)[nH]c2=O)[C@H](O)[C@@H]1O`: the inhibition is -7.69%. In the case of `Cn1cnc(CCNC(=O)C[C@H]2CC[C@H]3[C@@H](COC[C@@H](O)CN3C(=O)Nc3ccc(C(F)(F)F)cc3)O2)c1` it was -9.72%; in that of `CCOC(=O)c1ccc(NC(=O)c2nc[nH]c2C(=O)N[C@@H](CCCCNC(=O)OC(C)(C)C)C(=O)OC(C)(C)C)cc1`, 11.1%. On to `O=S(=O)(NCc1ccccn1)c1ccc(Br)s1`, for which the inhibition is -3.1%. Turning to `Cc1c(C)n(Cc2ccc(Cl)cc2)c2ccc(C(=O)NCCCN3CCOCC3)cc12`, the inhibition is 15.4%. In the case of `COc1ccc(N2CCN(C3CCCCC3NS(=O)(=O)c3ccccc3)CC2)cc1` (stereo not drawn), the inhibition was 19.3%. For `C[C@H](CO)N1C[C@H](C)[C@H](CN(C)C(=O)Nc2ccc(F)cc2)Oc2ncc(-c3cc4ccccc4o3)cc2C1=O`, the inhibition is 23.1%. In the case of `Cc1ccc(-c2cc(C(=O)N/N=C/C=C/c3ccccc3)n[nH]2)o1` it was 47.7%; in that of `C[C@H](CO)N1C[C@H](C)[C@H](CN(C)C(=O)CCN(C)C)OCc2ccccc2-c2c(n(C)c3ccccc23)C1=O`, -16%. Next, `C[C@@H]1CN([C@@H](C)CO)C(=O)c2cc(NS(=O)(=O)c3ccccc3)ccc2O[C@@H](C)CCCCO[C@@H]1CN(C)S(=O)(=O)c1cccs1`: 17.1%. Next, `C[C@@H]1CN([C@H](C)CO)C(=O)Cc2cc(NS(C)(=O)=O)ccc2O[C@H]1CN(C)S(=O)(=O)c1ccccc1`: -11.5%; `C[C@@H]1CN([C@H](C)CO)S(=O)(=O)c2ccc(C#CC3CCCC3)cc2O[C@@H]1CN(C)C(=O)Cc1ccncc1`: 90.6% (active). As to `CCCNC(=O)N1CC2(C1)[C@H](c1ccccc1)[C@@H](CO)N2Cc1cccc(Cl)c1`, the inhibition is 8.51%. With `CC1CCCCC1NC(=O)/C(C#N)=C/C=C/c1ccccc1[N+](=O)[O-]` (stereo not drawn), the inhibition was 91.1% (active). Next, `C[C@@H]1CCCCO[C@@H](CN(C)C(=O)C2CCCCC2)[C@H](C)CN([C@H](C)CO)C(=O)c2cc(NC(=O)Cc3ccccc3)ccc2O1`: -7.3%. As for `CCCNC(=O)N1C[C@H]2[C@@H](c3ccccc31)[C@@H](CO)N2C(=O)NCCC`, the inhibition was -23.2%. Next, `COc1cccc(-c2cnc3c(c2)C(=O)N([C@H](C)CO)C[C@H](C)[C@@H](CN(C)Cc2ccc(C(=O)O)cc2)O3)c1`: 9.85%; `CS(=O)(=O)N1CC(=O)N2[C@@H](CO)[C@@H](c3ccc(C#CCC4CCCC4)cc3)[C@@H]2C1`: 0.153%. With `COc1ccc(-c2cc(C(=O)NCCCN3CCCC3=O)c3ccccc3n2)cc1OC`, the inhibition was 2.26%.

The values are drawn from PubChem BioAssay AID652154 (Broad Institute, 2013).
